Measured values as given in PubChem BioAssay (Tox21).
Values without a mark were called inactive. Records with an inconclusive call do not appear. Where a call stands in place of a potency, no number is given. Activity calls are given as the source filed them. Calls follow the shape of the dose curve; as a rule, active = well fitted curve in the direction sought with a large enough effect in the repeat runs; inconclusive = weak or mixed curves; inactive = no such curve, though single readings can be large; an effect the other way counts as inactive or inconclusive.

assay: Caspase-3/7 induction in CHO-K1 cells by small molecules, qHTS cell viability counter screen (AID 1346979); details: CellTiter-Fluor fluorescence, 17 h; series mostly up to 92.4 µM; also: nearly all actives have a fitted effect of over 35% in size
In short: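 Wild-type CHO-K1 cells (1,500/well) treated with compound after 5 h plating; after 16 h at 37C, viability read as CellTiter-Fluor fluorescence following 1 h reagent incubation, in the same wells as the caspase read.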
Potency is read from the fitted curve at half-maximal effect.

SMILES | Potency | activity change, negative = cytotoxicity
CCCCN(CCCC)C(=S)[S-].CCCCN(CCCC)C(=S)[S-].[Ni+2] | inactive | 
CCOP(=O)(OCC)Oc1cc(C)nc(C(C)C)n1 | inactive | 
CSSC | inactive | 
O=Cc1ccccc1 | inactive | 
O=[N+]([O-])C(Br)Br | inactive | 
CNC(=O)O/N=C(\C)C(C)S(C)(=O)=O (stereo not drawn) | inactive | 
O=NN(CCO)CCO | inactive | 
Clc1c(Cl)c(Cl)c(Cl)c(Cl)c1Cl |  | 0.636% [at 8.39 µM]
COc1ccc(Cc2nccc3cc(OC)c(OC)cc23)cc1OC | 13.3 µM (active) | 
CC(C)N(C(=O)SC/C(Cl)=C/Cl)C(C)C | inactive | 
Nc1c(Cl)c(Cl)c(Cl)c(Cl)c1Cl | inactive | 
O=C(NC(=O)c1c(F)cccc1F)Nc1ccc(Oc2ccc(C(F)(F)F)cc2Cl)cc1F | 61.1 µM (active) | 
CC(C)=CCN1CC[C@@]2(C)c3cc(O)ccc3C[C@@H]1[C@@H]2C | inactive | 
C=CC(=C)C | inactive | 
CCCN | inactive | 
BrCCCBr | inactive | 
Nc1ccccc1-c1ccccc1 | inactive | 
O.O.O.O=C([O-])[C@H]([O-])[C@@H]([O-])C(=O)[O-].O=C([O-])[C@H]([O-])[C@@H]([O-])C(=O)[O-].[K+].[K+].[Sb+3].[Sb+3] | 17.3 µM (active) | 
CCC[CH2][Sn]([CH2]CCC)([CH2]CCC)[CH2]CCC | 9.69 µM (active) | 
C[N+]1(C)[C@@H]2CC[C@H]1CC(OC(=O)C(CO)c1ccccc1)C2 (stereo partly drawn) | inactive | 
O=c1c2ccccc2c(=O)c2c1cc(Cl)c1[nH]c3c([nH]c12)c(Cl)cc1c(=O)c2ccccc2c(=O)c13 | inactive | 

assay: Caspase-3/7 induction in CHO-K1 cells by small molecules, qHTS assay (AID 1346980); details: CHO-K1 caspase-3/7 induction, Caspase-Glo luminescence, 17 h; series mostly up to 92.4 µM; also: nearly all actives have a fitted effect of over 15% in size
In short: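 Luminescent Caspase-Glo 3/7 read (30min, room temperature) quantified apoptosis induction. Cells were wild-type CHO-K1, treated with compound for 17hr at 37 C and 5% CO2.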

SMILES | Potency | caspase-3/7 activation
NC1CCC(CC2CCC(N)CC2)CC1 (stereo not drawn) | inactive | 
O=S(=O)(O)F | inactive | 
CC[C@H](C)[C@H]1O[C@]2(C=C[C@@H]1C)C[C@@H]1C[C@@H](C/C=C(\C)[C@@H](O[C@H]3C[C@H](OC)[C@@H](O[C@H]4C[C@H](OC)[C@@H](NC)[C@H](C)O4)[C@H](C)O3)[C@@H](C)/C=C/C=C3\CO[C@@H]4[C@H](O)C(C)=C[C@@H](C(=O)O1)[C@]34O)O2 | 6.11 µM (active) | 
O=S1(=O)OCC2C(CO1)C1(Cl)C(Cl)=C(Cl)C2(Cl)C1(Cl)Cl (stereo not drawn) | inactive | 
C#CCO | inactive | 
C=CCOC(=O)c1ccccc1N | inactive | 
CN/C(=N\[N+](=O)[O-])NCc1cnc(Cl)s1 | inactive | 
CC(C)NCC(O)c1ccccc1Cl (stereo not drawn) | inactive | 
O=C(O)[C@H](O)[C@@H](O)C(=O)O | inactive | 
CC(C)[C@@H](Nc1ccc(C(F)(F)F)cc1Cl)C(=O)OC(C#N)c1cccc(Oc2ccccc2)c1 (stereo partly drawn) | inactive | 
CCC1(CC)C(=O)N=C(O)NC1=O | inactive | 
CC(=O)[O][Pb]([c]1ccccc1)([c]1ccccc1)[c]1ccccc1 | 0.486 µM (active) | 
CC(C)c1c(CN(C)C(C)Cc2ccccc2)n(C)n(-c2ccccc2)c1=O (stereo not drawn) | inactive | 
Cc1nn(-c2cc(NS(C)(=O)=O)c(Cl)cc2Cl)c(=O)n1C(F)F | inactive | 
CCNS(=O)(=O)C(F)(F)C(F)(F)C(F)(F)C(F)(F)C(F)(F)C(F)(F)C(F)(F)C(F)(F)F | inactive | 
CCOP(=S)(OCC)Oc1cc(C)nc(N(CC)CC)n1 | inactive | 
CNN | inactive | 
O=P(Cl)(Cl)Cl | inactive | 
CCCCN(CCCC)C(=S)[S-].CCCCN(CCCC)C(=S)[S-].[Ni+2] | inactive | 
CCOP(=O)(OCC)Oc1cc(C)nc(C(C)C)n1 | inactive | 

SMILES | Potency | caspase-3/7 activation
CSSC | inactive | 
O=Cc1ccccc1 | inactive | 
O=[N+]([O-])C(Br)Br | inactive | 
CNC(=O)O/N=C(\C)C(C)S(C)(=O)=O (stereo not drawn) | inactive | 
O=NN(CCO)CCO | inactive | 
Clc1c(Cl)c(Cl)c(Cl)c(Cl)c1Cl |  | 0.528% [at 8.39 µM]
COc1ccc(Cc2nccc3cc(OC)c(OC)cc23)cc1OC | inactive | 
CC(C)N(C(=O)SC/C(Cl)=C/Cl)C(C)C | inactive | 
Nc1c(Cl)c(Cl)c(Cl)c(Cl)c1Cl | inactive | 
O=C(NC(=O)c1c(F)cccc1F)Nc1ccc(Oc2ccc(C(F)(F)F)cc2Cl)cc1F | inactive | 
CC(C)=CCN1CC[C@@]2(C)c3cc(O)ccc3C[C@@H]1[C@@H]2C | inactive | 
C=CC(=C)C | inactive | 
CCCN | inactive | 
BrCCCBr | inactive | 
Nc1ccccc1-c1ccccc1 | inactive | 
O.O.O.O=C([O-])[C@H]([O-])[C@@H]([O-])C(=O)[O-].O=C([O-])[C@H]([O-])[C@@H]([O-])C(=O)[O-].[K+].[K+].[Sb+3].[Sb+3] | inactive | 
CCC[CH2][Sn]([CH2]CCC)([CH2]CCC)[CH2]CCC | 17.2 µM (active) | 
C[N+]1(C)[C@@H]2CC[C@H]1CC(OC(=O)C(CO)c1ccccc1)C2 (stereo partly drawn) | inactive | 
O=c1c2ccccc2c(=O)c2c1cc(Cl)c1[nH]c3c([nH]c12)c(Cl)cc1c(=O)c2ccccc2c(=O)c13 | inactive | 

assay: Caspase-3/7 induction in HepG2 cells by small molecules, qHTS cell viability counter screen (AID 1346981); details: CellTiter-Fluor fluorescence, 17 h; series mostly up to 92.4 µM; also: nearly all actives have a fitted effect of over 30% in size
In short: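 CellTiter-Fluor fluorescence measured viability in the same wells used for Caspase-Glo 3/7. HepG2 (wild type) at 2,000 cells/well were pre-incubated 5 hr, dosed, and given reagent at 16 hr, with 1 hr further at 37C.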

SMILES | Potency | activity change, negative = cytotoxicity
CC[C@H](C)[C@H]1O[C@]2(C=C[C@@H]1C)C[C@@H]1C[C@@H](C/C=C(\C)[C@@H](O[C@H]3C[C@H](OC)[C@@H](O[C@H]4C[C@H](OC)[C@@H](NC)[C@H](C)O4)[C@H](C)O3)[C@@H](C)/C=C/C=C3\CO[C@@H]4[C@H](O)C(C)=C[C@@H](C(=O)O1)[C@]34O)O2 | 15.4 µM (active) | 
O=C(O)[C@H](O)[C@@H](O)C(=O)O | inactive | 
CCC1(CC)C(=O)N=C(O)NC1=O | inactive | 
CC(C)c1c(CN(C)C(C)Cc2ccccc2)n(C)n(-c2ccccc2)c1=O (stereo not drawn) | inactive | 
CNN | inactive | 
CSSC | inactive | 
CNC(=O)O/N=C(\C)C(C)S(C)(=O)=O (stereo not drawn) | inactive | 
Clc1c(Cl)c(Cl)c(Cl)c(Cl)c1Cl |  | -1.11% [at 8.39 µM]
CC(C)N(C(=O)SC/C(Cl)=C/Cl)C(C)C | inactive | 
Nc1c(Cl)c(Cl)c(Cl)c(Cl)c1Cl | inactive | 
CC(C)=CCN1CC[C@@]2(C)c3cc(O)ccc3C[C@@H]1[C@@H]2C | inactive | 
Nc1ccccc1-c1ccccc1 | inactive | 
O.O.O.O=C([O-])[C@H]([O-])[C@@H]([O-])C(=O)[O-].O=C([O-])[C@H]([O-])[C@@H]([O-])C(=O)[O-].[K+].[K+].[Sb+3].[Sb+3] | inactive | 
